# Sampled rows, rich in hits. Any-hit rate of the full collection: about 2.3%.
# M1 PAM = potentiates human M1 receptor response to acetylcholine | P11229 | CHO-K1 hM1, Fluo-8 calcium fluorescence, ACh EC20; 0% = ACh EC20, 100% = maximal ACh | activation, % at 3 µM | hit rate 0.088% among 360,000; in the data active = activation above about 19%, passing the limit was not always enough
# Target sequence (P11229 whole entry, looked up): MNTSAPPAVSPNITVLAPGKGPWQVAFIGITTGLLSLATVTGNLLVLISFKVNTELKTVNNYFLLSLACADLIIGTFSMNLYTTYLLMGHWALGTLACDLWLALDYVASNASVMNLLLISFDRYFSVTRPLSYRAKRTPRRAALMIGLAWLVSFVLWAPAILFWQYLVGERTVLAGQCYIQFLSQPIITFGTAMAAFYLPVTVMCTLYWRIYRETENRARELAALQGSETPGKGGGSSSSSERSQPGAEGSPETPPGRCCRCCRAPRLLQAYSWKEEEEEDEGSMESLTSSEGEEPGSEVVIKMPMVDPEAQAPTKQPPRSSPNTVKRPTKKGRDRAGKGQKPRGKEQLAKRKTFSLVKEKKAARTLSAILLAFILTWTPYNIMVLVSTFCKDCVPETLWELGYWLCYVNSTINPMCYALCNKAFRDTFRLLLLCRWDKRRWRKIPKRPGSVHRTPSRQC
# M1 ag = human M1 muscarinic receptor agonism; CHO-K1 hM1, Fluo-8 calcium fluorescence, agonist mode; 0% DMSO, 100% acetylcholine EC100; P11229; hit rate 0.33% among 360,000; AID 588814; activation, % at 3 µM;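 active = activation above the run's mean compound activation plus 3 SD, cut at about 16% in these data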;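 also: peak over basal fluorescence ratio within a 140 s kinetic read after compound addition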
# M1 ag parental = M1 agonist counterscreen hit in parental CHO-K1 cells; activation, % at 3 µM; Fluo-8 calcium fluorescence; scaled to maximal ATP response, vehicle zero; hit rate 0.48% among 360,000; in the data active = activation above about 15%;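 also: untransfected CHO-K1 host cells lacking M1 receptor as counterscreen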
# CHO-K1 Ca antag = M1 antagonist counterscreen hit in parental CHO-K1 cells; hit rate 0.6% among 360,000; inhibition, % at 3 µM; ATP-induced calcium, Fluo-8 fluorescence;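 active = inhibition above a per-plate cutoff, the plate's mean sample inhibition plus 3 SD, cut at about 24% in these data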
# CHRM1 antagonist = human CHRM1 antagonism. CHO-K1 hM1, Fluo-8 calcium fluorescence, ACh EC80 antagonist. inhibition, % at 3 µM. hit rate 1.3% among 360,000. AID 588852;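 active = percent inhibition above its own plate's cutoff, namely the mean of that plate's compound wells plus 3 SD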;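 also: peak over basal fluorescence ratio during 140 s after agonist addition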
# M1 PAM parental = counter-screen for M1 PAMs: effect in parental CHO-K1 cells; ATP EC20, Fluo-8 calcium fluorescence; 0% at ATP EC20, 100% at ATP max; activation, % at 3 µM; hit rate 0.02% among 360,000; AID 602247;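 active = activation above the run cutoff, the mean activation of all test compounds plus 3 SD, cut at about 40% in these data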;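 also: peak over basal fluorescence ratio in a 140 s read after ATP addition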
# A number is an active result; . = inactive.
SMILES,M1 PAM,M1 ag,M1 ag parental,CHO-K1 Ca antag,CHRM1 antagonist,M1 PAM parental
COCCN(CC1CCCN(C2Cc3ccccc3C2)C1)C(=O)CCC(N)=O (centres undefined),.,.,.,.,46.9,.
COc1ccc(CN(C)C(=O)c2cc(S(=O)(=O)N3CCOCC3)ccc2N2CCCC2)cc1,.,.,.,.,.,.
CCOc1ccc(N2CC(C(=O)Nc3ccccc3N3CCCC3)CC2=O)cc1 (centres undefined),.,.,.,.,.,.
N#Cc1ccccc1NC(=O)COC(=O)CN1C(=O)C2CCCCC2C1=O (centres undefined),.,.,.,.,.,.
CNC(=O)COc1ccc(Nc2nnc(-c3ccc(C)c(S(N)(=O)=O)c3)c3ccccc23)cc1,.,45,.,.,.,.
CCn1cc(/C=C(\NC(=O)c2ccccc2F)C(=O)NCCCn2ccnc2)c2ccccc21,.,.,.,.,.,.
CS(=O)(=O)N1CCN(C(=O)C2c3ccccc3Oc3ccccc32)CC1,.,.,.,.,47,.
COCCn1c(SCC(=O)Nc2ccc3[nH]c(=O)[nH]c3c2)nc2ccccc21,.,.,.,.,38.2,.
CCC1=NN2C(=N)/C(=C/c3cc(C)n(Cc4ccccc4)c3C)C(=O)N=C2S1,.,20,20,.,.,.
Cc1ccc(NC(=O)CN2C(=O)NC(C)(c3ccc(Cl)cc3)C2=O)cc1 (centres undefined),.,18.4,.,.,.,.
CCN1CCN(c2ncnc3c2cnn3-c2ccccc2)CC1,.,.,.,.,.,.
COc1ccc2oc(C(=O)N(Cc3ccco3)Cc3cccs3)c(C)c2c1,.,.,.,.,.,.
COc1cccc(C(NC(C)=O)c2nc(-c3cccc(F)c3)cs2)c1 (centres undefined),.,.,.,.,.,.
O=C(Nc1ccccc1N1CCN(C(=O)c2ccc(Cl)cc2)CC1)c1ccc(Br)cc1,.,.,.,27,.,.
CCc1ccc(OCc2nnc(SCCN3CCOCC3)n2CC)cc1,.,.,.,.,63,.
CC1CCCN(c2ccc(C(=O)OCn3nnc4ccccc4c3=O)cc2[N+](=O)[O-])C1 (centres undefined),.,.,.,.,.,.
COc1ccc(C(C)=O)cc1CN(c1ccccc1OC)S(=O)(=O)c1cccs1,.,.,.,.,.,.
Nc1nc(-c2nc3ccccc3[nH]2)cs1,.,.,.,32.2,.,.
COc1ccc(C(CCNCc2ccc(OC)c(OC)c2)c2ccc(F)cc2)cc1 (centres undefined),.,.,18,.,.,.
O=C(NCc1ccc(Cl)cc1)N1CCN(Cc2ccccc2)CC1,.,.,.,.,.,.
Cc1cc(C)cc(OC(=O)COc2ccccc2C)c1,.,.,.,.,.,.
O=C(Nc1ccc(Cl)cc1Cl)c1ccc2ncsc2c1,.,.,21.4,.,.,.
COc1cccc(CNc2nc(NCc3ccccc3)nc3ccsc23)c1,.,.,28.6,.,45.8,.
COCCN1CCN(Cc2cn[nH]c2-c2cc3ccccc3o2)CC1,.,.,.,.,.,.
Cc1sc2ncnc(N3CCN(CCOc4ccc(Cl)cc4)CC3)c2c1C,.,.,.,.,43.0,.
SMILES,M1 PAM,M1 ag,M1 ag parental,CHO-K1 Ca antag,CHRM1 antagonist,M1 PAM parental
CC(C)c1cccc(OCCN2CCCC2)c1,.,.,.,.,33,.
CCOC(=O)Cc1csc(NC(=O)c2ccc3ccccc3n2)n1,.,.,.,.,.,.
O=C(COc1ccc(Br)cc1)Nc1ccc(N2CCOCC2)cc1N1CCOCC1,.,.,.,.,.,.
O=C(CN1C(=O)NC2(CCCCCCC2)C1=O)Nc1ccc(Cl)cc1,.,.,.,.,.,.
COc1ccc(-c2ccnc3nc(N4CCOCC4)nn23)cc1,.,.,.,24,.,.
Cc1ccc(S(=O)(=O)N2C[C@H]3C(=O)C[C@@H]4C(=O)N(c5ccccc5)C(=O)[C@@H]4[C@@H]3C[C@H]2c2cccc(Cl)c2)cc1,.,.,.,31,.,.
Fc1ccc(CCNC(=S)Nc2ccc(F)c(Cl)c2)cc1,.,.,.,25,.,.
CCCCn1c(N)c(N(CCOC)C(=O)c2ccc3c(c2)C(=O)N(c2ccccc2C)C3=O)c(=O)[nH]c1=O,.,.,.,.,33,.
Cc1ccc(CN2C(=O)C(CC(C)C)Nc3ncnc(N4CCCCC4)c32)cc1 (centres undefined),.,.,.,.,.,.

# From PubChem BioAssay
